The text below walks through data of PubChem BioAssay (NCATS).

A short description of test [1]: qHTS assay for measurement of the activity of small molecule inhibitors on Zika virus induced Caspase-3 activity in human astrocytoma cells (AID 1224859). An outline of the steps:
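Readout is luminescence from Caspase-Glo 3/7 added after a 6 h ZIKV infection (2 FFU/cell) of compound-pretreated (1 h) SNB-19 cells; data expressed as % inhibition versus uninfected and infected wells.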
Background: qHTS replaces the single test concentration by a dilution series.

Test [2] is described as follows: qHTS assay to identify small molecule inhibitors of chordoma cells - UCH-1 (AID 1259355). Note: nearly all actives have a fitted effect of over 55% in size. In outline:
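Cells (800/well) were seeded and left overnight at 37 C, 5% CO2, then treated with drugs at 15 concentrations plus a combination mix of auranofin, camptothecin, doxorubicin, rubitecan and topotecan. Viability after 48hr was read by CellTiter-Glo luminescence.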

Test [3] in a line: qHTS assay to identify small molecule inhibitors of chordoma cells - UCH-2 (AID 1259356). Note: series mostly up to about 46 µM.
The nature of test [4]: P-glycoprotein substrates identified in KB-8-5-11 adenocarcinoma cell line, qHTS therapeutic library screen (AID 1346987). Note: nearly all actives have a fitted effect of over 65% in size. Note: potency is the fitted concentration of half-maximal effect. In outline: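 KB-8-5-11: colchicine-selected sub-line of KB-3-1 over-expressing P-gp; assay medium lacked colchicine. 72 h drug exposure at 37 degree C, CellTiter-Glo.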
Test [5] is described as follows: NS1 protein of Zika virus - qHTS assay to identify small molecule inhibitors in human HEK 293 cells (AID 1347053). Note: series mostly up to about 46 µM; nearly all actives have a fitted effect of over 55% in size. An outline of the steps:
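Inhibition of NS1 expression was scored in HEK 293 cells given compound 1 h ahead of MR766 virus (MOI = 0.5). Following 24 h at 37 C, two anti-NS1 antibodies generated a TR-FRET signal, scaled between uninfected and infected controls.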

Test [6] is described as follows: qHTS of pediatric cancer cell lines to identify multiple opportunities for drug repurposing: Primary screen for TC32 cells (AID 1347089). Note: nearly all actives have a fitted effect of over 60% in size. An outline of the steps: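 qHTS, TC32, 48 h drug treatment, CellTiter-Glo luminescence as a proxy for metabolically active cells; primary top concentration 46 µM (MIPE 11-pt, NPC 8-pt); confirmatory 11-pt.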
Test [7] is described as follows: qHTS of pediatric cancer cell lines to identify multiple opportunities for drug repurposing: Primary screen for DAOY cells (AID 1347090). Note: series mostly up to about 46 µM; nearly all actives have a fitted effect of over 55% in size. In outline:
(§1)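 Viability measured as metabolically active cells via CellTiter-Glo luminescence following 48 hours of compound exposure, 11-point dilutions in confirmatory testing. 500-1,000 cells/well plated 5 hours before dosing; controls were DMSO and 2.3 µM bortezomib.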

Test [8] can be described thus: qHTS of pediatric cancer cell lines to identify multiple opportunities for drug repurposing: Primary screen for SJ-GBM2 cells (AID 1347091). An outline of the steps:
as §1

Test [9] in a line: qHTS of pediatric cancer cell lines to identify multiple opportunities for drug repurposing: Primary screen for A673 cells (AID 1347092). Note: nearly all actives have a fitted effect of over 45% in size. In outline:
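Luminescence from CellTiter-Glo, taken after 15 min at room temperature, served as the proxy for metabolically active cells following 48 h treatment. Both potency and efficacy were taken from curves fitted to the titration data.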

Test [10] in a line: qHTS of pediatric cancer cell lines to identify multiple opportunities for drug repurposing: Primary screen for SK-N-MC cells (AID 1347093). Note: series mostly up to about 46 µM. An outline of the steps:
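Metabolically active cells were quantified by ATP-dependent luminescence (CellTiter-Glo, 15 min at room temperature) following 48 h treatment. Cells had been plated at 500-1,000 per well and settled for 5 h beforehand.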

Test [11] can be described thus: qHTS of pediatric cancer cell lines to identify multiple opportunities for drug repurposing: Primary screen for BT-37 cells (AID 1347094). Note: series mostly up to about 57 µM. In outline: (§2)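 Quantitative HTS format: each compound titrated (MIPE 11 points from 0.78 nM, NPC 8 points from 0.59 nM) onto cells plated 5 hours earlier. After 48 h at 37 degrees C, CellTiter-Glo luminescence was recorded.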
A short description of test [12]: qHTS of pediatric cancer cell lines to identify multiple opportunities for drug repurposing: Primary screen for NB-EBc1 cells (AID 1347095). In outline:
as §2

The nature of test [13]: Natriuretic polypeptide receptor (hNpr1) antagonism - Pilot counterscreen GloSensor control cell line (AID 1347045; calls by dose curve; note: series mostly up to about 38 µM). In outline: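 HEK293 cells carrying the GloSensor cGMP sensor (GIP/pGS-40F) were loaded with 2% GloSensor reagent for 2 h, exposed to compounds for 30 min, and then stimulated with 50 uM sodium nitroprusside for 20 min at room temperature.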
On the technique in general: A counterscreen serves to expose hits that act by an unwanted route or on another target.

For test [14], the target named is Atrial natriuretic peptide receptor 1 (Homo sapiens) (UniProt P16066). In words: Natriuretic polypeptide receptor (hNpr1) antagonism - Pilot screen (AID 1347049; calls by dose curve;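 note: agonist-evoked cGMP luminescence read 20 min after hNppA addition; series mostly up to about 58 µM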). An outline of the steps:
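HEK293 cells expressing hNpr1 and GloSensor cGMP luciferase, 1500/well, loaded with 2% GloSensor reagent 2 h, compound 30 min at room temperature; luminescence read before and 20 min after 0.1 nM hNppA stimulation.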

Test [15] addresses Atrial natriuretic peptide receptor 2 (Homo sapiens) (UniProt P20594). In words: Natriuretic polypeptide receptor (hNpr2) antagonism - Pilot subtype selectivity assay (AID 1347050; calls by dose curve). In outline:
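HEK293 cells expressing hNpr2 and a GloSensor cGMP luciferase sensor, 1500/well, preloaded 2 h with 2% GloSensor reagent, compound 30 min, then 1 nM hNppC for 20 min. Antagonism from luminescence after versus baseline pre-read; LOPAC in 1:5 titrations.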

Test [16] concerns the target T1, Tyrosine-protein phosphatase non-receptor type substrate 1 (Homo sapiens) + Leukocyte surface antigen CD47 (Homo sapiens) (UniProt P78324+Q08722). Briefly: CD47-SIRPalpha protein protein interaction - LANCE assay qHTS validation (AID 1347057; active = well fitted curve in the direction sought with a large enough effect in the signal ratio, with a control signal flat, not every such curve was filed as active; the % refers to the signal ratio; note: series mostly up to about 38 µM). In outline: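 First, His-tagged CD47 and Eu-labelled anti-His antibody met the compound for 30 min; next, site-specifically biotinylated SIRPalpha was added for 30 min; finally streptavidin-APC was added before reading the TR-FRET ratio.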
On the technique in general: Time-resolved FRET reads energy transfer from a long-lived donor to a nearby acceptor.

Test [17] concerns the target T1, Tyrosine-protein phosphatase non-receptor type substrate 1 (Homo sapiens) + Leukocyte surface antigen CD47 (Homo sapiens). Briefly: CD47-SIRPalpha protein protein interaction - HTRF assay qHTS validation (AID 1347058; active = well fitted curve in the direction sought with a large enough effect in the signal ratio, not every such curve was filed as active; the % refers to the signal ratio;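 note: recombinant soluble extracellular CD47 with His tag and biotinylated SIRPalpha domains; series mostly up to about 38 µM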). In outline: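 TR-FRET read (Ch1/Ch2 ratio) of soluble extracellular CD47 and Avi-biotinylated SIRPalpha domains in PBS pH 7.4 with 0.05% IGEPAL; 7-point compound titration. Sequential 30 min room-temperature steps; non-biotinylated SIRPalpha as control inhibitor.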

The target is the same in test [18]. Briefly: CD47-SIRPalpha protein protein interaction - Alpha assay qHTS validation (AID 1347059).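 Note: bead proximity luminescence from CD47 binding SIRPalpha after compound preincubation with SIRPalpha.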 An outline of the steps: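 Biotinylated Avi-tagged SIRPalpha (25 nM) preincubated 30 min with compound, then His-tagged CD47 (12.5 nM) added 30 min; AlphaScreen with Ni-NTA acceptor and streptavidin donor beads. PBS pH 7.4, 0.05% IGEPAL, room temperature; 7-point titrations.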

Test [19] has as its target Parathyroid hormone/parathyroid hormone-related peptide receptor (Homo sapiens) (UniProt Q03431). In words: qHTS for PTHR1 Agonists: Optimization Screen against the NCGC LOPAC library (AID 1347079).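 Note: GloSensor cAMP luminescence in HEK-293 GP2 cells expressing human PTHR1 with IBMX.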 An outline of the steps:
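Compounds were tested across a qHTS titration. PTHR1-expressing GP2 cells report cAMP rises via GloSensor luminescence after 1 hr compound exposure at 37C with IBMX present.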

Structures are written as SMILES. Records with an inconclusive call do not appear. Calls of active or inactive are those of the source. Unless noted, calls come from the whole dose curve; as a rule, active = well fitted curve in the direction sought with a large enough effect; inconclusive = small, poorly fitted or top-dose-only effect, or another doubt; inactive = no such curve, though single readings can be large; an effect the other way counts as inactive or inconclusive.

Sequence of Atrial natriuretic peptide receptor 1 (Homo sapiens) (P16066 whole entry, looked up): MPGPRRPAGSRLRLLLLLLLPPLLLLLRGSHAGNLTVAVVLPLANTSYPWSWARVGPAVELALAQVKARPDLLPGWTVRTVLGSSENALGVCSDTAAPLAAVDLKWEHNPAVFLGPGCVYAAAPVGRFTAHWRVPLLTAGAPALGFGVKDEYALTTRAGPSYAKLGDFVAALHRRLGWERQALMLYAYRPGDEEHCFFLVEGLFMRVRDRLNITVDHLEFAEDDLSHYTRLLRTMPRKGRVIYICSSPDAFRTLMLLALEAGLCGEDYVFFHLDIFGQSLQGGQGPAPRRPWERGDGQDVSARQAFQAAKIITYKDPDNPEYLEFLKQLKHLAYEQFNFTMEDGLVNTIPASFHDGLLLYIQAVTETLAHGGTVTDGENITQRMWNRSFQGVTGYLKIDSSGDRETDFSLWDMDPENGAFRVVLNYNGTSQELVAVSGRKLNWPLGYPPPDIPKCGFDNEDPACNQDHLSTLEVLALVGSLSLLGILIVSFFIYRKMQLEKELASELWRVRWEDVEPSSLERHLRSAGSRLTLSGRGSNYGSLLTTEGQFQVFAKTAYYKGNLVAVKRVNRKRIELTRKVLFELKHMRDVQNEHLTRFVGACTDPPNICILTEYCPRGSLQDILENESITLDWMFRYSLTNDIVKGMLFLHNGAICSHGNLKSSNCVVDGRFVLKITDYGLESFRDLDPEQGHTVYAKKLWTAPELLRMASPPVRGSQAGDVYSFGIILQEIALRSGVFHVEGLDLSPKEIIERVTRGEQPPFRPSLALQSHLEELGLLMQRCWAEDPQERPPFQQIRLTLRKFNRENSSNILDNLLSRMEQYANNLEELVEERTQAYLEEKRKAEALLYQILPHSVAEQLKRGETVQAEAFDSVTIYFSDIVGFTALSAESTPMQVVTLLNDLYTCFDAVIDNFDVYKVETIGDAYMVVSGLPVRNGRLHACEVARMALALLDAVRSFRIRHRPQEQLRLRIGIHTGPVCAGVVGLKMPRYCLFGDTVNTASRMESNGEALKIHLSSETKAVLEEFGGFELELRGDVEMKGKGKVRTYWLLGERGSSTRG
Sequence of Parathyroid hormone/parathyroid hormone-related peptide receptor (Homo sapiens) (Q03431 whole entry, looked up): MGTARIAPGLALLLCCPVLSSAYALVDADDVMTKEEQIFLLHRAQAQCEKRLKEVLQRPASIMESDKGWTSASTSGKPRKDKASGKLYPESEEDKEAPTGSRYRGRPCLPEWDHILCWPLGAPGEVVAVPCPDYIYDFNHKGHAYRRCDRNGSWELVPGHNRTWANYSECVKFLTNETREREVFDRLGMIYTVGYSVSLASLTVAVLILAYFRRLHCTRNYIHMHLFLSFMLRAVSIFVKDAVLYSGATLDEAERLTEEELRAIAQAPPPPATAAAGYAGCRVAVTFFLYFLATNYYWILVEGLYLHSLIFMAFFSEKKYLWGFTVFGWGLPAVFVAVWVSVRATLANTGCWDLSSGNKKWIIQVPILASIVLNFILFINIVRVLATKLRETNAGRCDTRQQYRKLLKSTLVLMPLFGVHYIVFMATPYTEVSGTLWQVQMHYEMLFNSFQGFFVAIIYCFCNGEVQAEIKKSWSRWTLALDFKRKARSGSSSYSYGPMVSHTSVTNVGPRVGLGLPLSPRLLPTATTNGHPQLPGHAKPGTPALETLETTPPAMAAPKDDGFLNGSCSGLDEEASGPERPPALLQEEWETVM
T1 sequence (P78324 whole entry, looked up): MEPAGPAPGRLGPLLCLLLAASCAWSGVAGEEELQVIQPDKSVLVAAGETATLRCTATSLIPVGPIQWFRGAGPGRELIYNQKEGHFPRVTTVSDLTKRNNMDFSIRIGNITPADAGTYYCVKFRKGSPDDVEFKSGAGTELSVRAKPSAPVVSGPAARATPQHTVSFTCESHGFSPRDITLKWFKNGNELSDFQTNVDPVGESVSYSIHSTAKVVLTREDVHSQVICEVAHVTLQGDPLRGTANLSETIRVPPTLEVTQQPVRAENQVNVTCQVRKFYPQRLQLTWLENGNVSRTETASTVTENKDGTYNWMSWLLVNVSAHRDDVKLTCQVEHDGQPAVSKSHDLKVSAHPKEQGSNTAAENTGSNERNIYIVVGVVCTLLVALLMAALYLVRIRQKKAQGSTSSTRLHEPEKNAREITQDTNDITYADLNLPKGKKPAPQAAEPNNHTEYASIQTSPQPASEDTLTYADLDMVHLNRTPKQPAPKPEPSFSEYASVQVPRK
T1 sequence (Q08722 whole entry, looked up): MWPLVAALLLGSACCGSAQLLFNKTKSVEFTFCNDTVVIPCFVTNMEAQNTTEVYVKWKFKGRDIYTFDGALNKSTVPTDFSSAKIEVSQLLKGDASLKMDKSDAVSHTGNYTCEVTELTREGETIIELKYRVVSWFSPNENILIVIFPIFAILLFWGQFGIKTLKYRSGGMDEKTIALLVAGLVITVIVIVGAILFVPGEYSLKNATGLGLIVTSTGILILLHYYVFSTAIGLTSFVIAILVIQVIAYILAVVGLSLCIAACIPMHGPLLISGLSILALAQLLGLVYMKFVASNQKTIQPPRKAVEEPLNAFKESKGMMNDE
Sequence of Atrial natriuretic peptide receptor 2 (Homo sapiens) (P20594 whole entry, looked up): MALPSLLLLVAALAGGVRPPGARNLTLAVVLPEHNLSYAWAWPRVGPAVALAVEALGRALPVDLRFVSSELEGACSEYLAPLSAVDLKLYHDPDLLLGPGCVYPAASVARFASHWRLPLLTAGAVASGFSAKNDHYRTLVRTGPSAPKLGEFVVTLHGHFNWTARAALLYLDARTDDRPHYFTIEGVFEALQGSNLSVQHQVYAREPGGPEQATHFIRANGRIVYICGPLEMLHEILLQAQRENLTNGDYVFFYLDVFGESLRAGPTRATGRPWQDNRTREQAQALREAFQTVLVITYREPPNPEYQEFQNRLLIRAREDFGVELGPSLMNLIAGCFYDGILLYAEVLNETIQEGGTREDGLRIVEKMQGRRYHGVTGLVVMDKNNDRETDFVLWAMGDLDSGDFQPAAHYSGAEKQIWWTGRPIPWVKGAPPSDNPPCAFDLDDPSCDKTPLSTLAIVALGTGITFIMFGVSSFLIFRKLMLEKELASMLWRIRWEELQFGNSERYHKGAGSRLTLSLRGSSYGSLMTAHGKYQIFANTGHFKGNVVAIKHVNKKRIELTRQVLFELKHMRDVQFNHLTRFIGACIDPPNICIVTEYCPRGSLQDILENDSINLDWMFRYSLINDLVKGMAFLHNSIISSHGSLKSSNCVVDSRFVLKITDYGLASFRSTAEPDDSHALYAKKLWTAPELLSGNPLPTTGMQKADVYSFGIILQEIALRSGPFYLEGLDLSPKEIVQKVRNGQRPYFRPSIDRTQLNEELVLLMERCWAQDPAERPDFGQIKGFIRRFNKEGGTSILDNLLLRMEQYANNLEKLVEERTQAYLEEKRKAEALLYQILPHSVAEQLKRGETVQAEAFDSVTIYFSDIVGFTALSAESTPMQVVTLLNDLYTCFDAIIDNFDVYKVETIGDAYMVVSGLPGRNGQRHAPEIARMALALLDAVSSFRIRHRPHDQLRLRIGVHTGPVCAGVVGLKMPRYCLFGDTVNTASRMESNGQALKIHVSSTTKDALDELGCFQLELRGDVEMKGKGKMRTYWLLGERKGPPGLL

`O=S(=O)(O)c1ccc(O)cc1`: the compound was classed as inactive in test [1]. The Potency result in test [2], in test [3], in test [4], in test [5], in test [6] and in test [7] was “inactive” in each case. The Potency result in [8], in test [9], in test [10] and in [11] was “inactive” each time.

Regarding `N/C(=N\N=C\c1ccc(Cl)cc1)N/N=C/c1ccc(Cl)cc1`, the outcome in test [1] was inactive. The Potency entry in test [2], in test [3], in test [4], in test [5] and in test [6] was “inactive” each time.

Take `FC1(F)C(F)(F)C(F)(F)C2(F)C(F)(F)C(F)(F)C(F)(F)C(F)(F)C2(F)C1(F)F` (stereo not drawn): the call in [1] was inactive. Also, the Potency entry in test [2], in test [3], in test [4], in test [5], in test [6] and in test [7] was “inactive” each time. For the same compound, the Potency entry in test [8], in test [9], in [10], in test [11] and in test [12] was “inactive” in each case.

For the compound `CC(=O)Nc1ccc(S(=O)(=O)Nc2ccc([N+](=O)[O-])cc2)cc1`, in test [1], the outcome was inactive. The Potency result in test [2], in test [3], in test [4], in test [5], in test [6] and in test [7] was “inactive” in each case. Further, the Potency entry in [8], in test [9], in test [10], in test [11] and in test [12] was “inactive” each time.

Consider `Cc1cn([C@H]2C[C@H](F)[C@@H](CO)O2)c(=O)[nH]c1=O`, for which the call in test [1] was inactive. In addition, the Potency result in [2], in test [3], in [4], in test [5], in test [6] and in test [7] was “inactive” in each case. Besides, the Potency entry in test [8] and in test [9] was “inactive” throughout.

Turning to `CN=C(N)NCCC[C@H](N)C(=O)O`, the compound was called inactive in [1], in test [13], in test [14], in test [15], in [16] and in test [17]. Moreover, the result in test [18] and in test [19] was inactive. Moreover, the Potency entry in test [2], in test [3], in test [4] and in test [5] was “inactive” in each case.

Turning to `CCOC(=O)[C@H](CCc1ccccc1)N[C@@H](C)C(=O)N1[C@H](C(=O)O)C[C@H]2CCCC[C@@H]21`, the outcome in test [1], in test [13], in test [14], in [15], in test [16] and in [17] was inactive. Besides, the result in test [18] and in [19] was inactive. Besides, the Potency result in [2], in test [3], in test [4] and in test [5] was “inactive” each time.

`C#C[C@]1(OC(C)=O)CC[C@H]2[C@@H]3CCC4=C/C(=N/O)CC[C@@H]4[C@H]3CC[C@@]21CC`: the compound was classed as inactive in test [1]. Further, the Potency entry in test [2] and in [3] was “inactive” each time. Besides, in [4], the Potency was 6.51 µM (active).

Turning to `Cc1nc(-c2ccc(Cl)cc2)oc1COC(C)(C)C(=O)O`, in [1], the outcome was inactive. Besides, the Potency entry in test [2], in test [3], in [4], in test [5], in test [6] and in test [7] was “inactive” each time. Further, the Potency result in test [8], in test [9], in [10], in [11] and in test [12] was “inactive” each time.

With `CC(=O)Nc1ccc(CC(=O)O)cc1`, the result in test [1] was inactive. The Potency entry in test [2], in test [3], in test [4], in test [5], in [6] and in test [7] was “inactive” each time. Further, the Potency result in test [8], in test [9], in test [10], in test [11] and in test [12] was “inactive” throughout.

In the case of `NC(N)=NCc1cccc(I)c1`, the call in test [1], in test [13], in test [14], in test [15], in [16] and in test [18] was inactive. Besides, the compound was classed as inactive in [19]. Also, the Potency result in test [2], in [3], in [4] and in test [5] was “inactive” in each case.
